Laboratory results from the supplement of paper PMC7411054.
Where a name gives a salt, the structure may show the parent alone.

Tests used:
Experiment in all cases: lowest phenotypically active concentration; higher = less potent
Settings in all cases: treatment time: 24 h
HepG2-ACTB-RAB5A = test system: HepG2-ACTB-RAB5A
Summary of the method: (§1)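 Fifteen gene-edited A549, HepG2 and WPMY1 reporter lines (BFP segmentation plus GFP and RFP/FusionRed markers) were treated at 0.3, 1, 3 or 9 µM for 24 h, four wells each, then imaged live. Live-cell features per well were normalised to DMSO control wells. Deviation required ≥3 of 4 wells beyond the 95th percentile of DMSO Euclidean distances, and reproducibility required median replicate Pearson correlation above the 95th percentile of non-replicates. Phenotypic activity needed both criteria.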

HepG2-CANX-COX4 = test system: HepG2-CANX-COX4
Summary of the method: as §1

HepG2-GM130-SQSTM1 = test system: HepG2-GM130-SQSTM1
Summary of the method: as §1

HepG2-TP53BP1-CLTA = test system: HepG2-TP53BP1-CLTA
Summary of the method: as §1

HepG2-TUBA1B-RELA = test system: HepG2-TUBA1B-RELA
Summary of the method: as §1

WPMY1-ACTB-RAB5A = test system: WPMY1-ACTB-RAB5A
Summary of the method: as §1

WPMY1-CANX-COX4 = test system: WPMY1-CANX-COX4
Summary of the method: as §1

WPMY1-GM130-SQSTM1 = test system: WPMY1-GM130-SQSTM1
Summary of the method: as §1

WPMY1-TP53BP1-CLTA = test system: WPMY1-TP53BP1-CLTA
Summary of the method: as §1

WPMY1-TUBA1B-RELA = test system: WPMY1-TUBA1B-RELA
Summary of the method: as §1

Measured: lowest phenotypically active concentration

COc1cc(Br)c(Nc2nc(-c3c(C)nc4ncccn34)cs2)c(Br)c1
1 µM: HepG2-ACTB-RAB5A | HepG2-CANX-COX4 | HepG2-GM130-SQSTM1 | HepG2-TP53BP1-CLTA | HepG2-TUBA1B-RELA | WPMY1-ACTB-RAB5A | WPMY1-CANX-COX4 | WPMY1-GM130-SQSTM1 | WPMY1-TUBA1B-RELA
3 µM: WPMY1-TP53BP1-CLTA

Nc1cccc(-c2cc3c(Oc4cccc(O)c4)ncnc3[nH]2)c1
9 µM: HepG2-CANX-COX4 | WPMY1-CANX-COX4 | WPMY1-GM130-SQSTM1 | WPMY1-TUBA1B-RELA
3 µM: HepG2-GM130-SQSTM1 | HepG2-TP53BP1-CLTA | HepG2-TUBA1B-RELA | WPMY1-ACTB-RAB5A | WPMY1-TP53BP1-CLTA
1 µM: HepG2-ACTB-RAB5A

CNC(=O)c1ccccc1Sc1ccc2c(/C=C/c3ccccn3)n[nH]c2c1 [Axitinib]
9 µM: WPMY1-ACTB-RAB5A | WPMY1-CANX-COX4
3 µM: HepG2-ACTB-RAB5A | HepG2-CANX-COX4 | HepG2-GM130-SQSTM1 | HepG2-TP53BP1-CLTA | HepG2-TUBA1B-RELA | WPMY1-GM130-SQSTM1 | WPMY1-TP53BP1-CLTA | WPMY1-TUBA1B-RELA

CC[C@@H]1C(=O)N(C)c2cnc(Nc3ccc(C(=O)NC4CCN(C)CC4)cc3OC)nc2N1C1CCCC1
1 µM: HepG2-CANX-COX4
≤ 0.3 µM: HepG2-ACTB-RAB5A | HepG2-GM130-SQSTM1 | HepG2-TP53BP1-CLTA | HepG2-TUBA1B-RELA | WPMY1-ACTB-RAB5A | WPMY1-CANX-COX4 | WPMY1-GM130-SQSTM1 | WPMY1-TP53BP1-CLTA | WPMY1-TUBA1B-RELA

O=C1NC(=O)[C@@H](c2cn3c4c(cccc24)CCC3)[C@@H]1c1c[nH]c2ccccc12 [tivantinib]
1 µM: HepG2-ACTB-RAB5A | HepG2-CANX-COX4 | HepG2-GM130-SQSTM1 | HepG2-TP53BP1-CLTA | HepG2-TUBA1B-RELA | WPMY1-CANX-COX4 | WPMY1-GM130-SQSTM1 | WPMY1-TP53BP1-CLTA | WPMY1-TUBA1B-RELA
≤ 0.3 µM: WPMY1-ACTB-RAB5A

Cc1cc(Nc2nc(N[C@@H](C)c3ncc(F)cn3)ncc2Cl)n[nH]1
1 µM: HepG2-ACTB-RAB5A | HepG2-TUBA1B-RELA
9 µM: WPMY1-CANX-COX4 | WPMY1-GM130-SQSTM1
≤ 0.3 µM: HepG2-TP53BP1-CLTA
3 µM: HepG2-CANX-COX4 | HepG2-GM130-SQSTM1 | WPMY1-ACTB-RAB5A | WPMY1-TP53BP1-CLTA | WPMY1-TUBA1B-RELA

C[C@@H](N)[C@H]1CC[C@H](C(=O)Nc2ccncc2)CC1
3 µM: HepG2-ACTB-RAB5A | HepG2-TUBA1B-RELA
9 µM: WPMY1-TP53BP1-CLTA
1 µM: HepG2-CANX-COX4 | HepG2-GM130-SQSTM1 | HepG2-TP53BP1-CLTA | WPMY1-ACTB-RAB5A | WPMY1-CANX-COX4 | WPMY1-GM130-SQSTM1 | WPMY1-TUBA1B-RELA

Fc1ccccc1CNCc1ccc(-c2ccnc3[nH]ccc23)cc1 [OXA 06 dihydrochloride]
1 µM: HepG2-ACTB-RAB5A | HepG2-CANX-COX4 | HepG2-TP53BP1-CLTA | HepG2-TUBA1B-RELA | WPMY1-ACTB-RAB5A | WPMY1-GM130-SQSTM1 | WPMY1-TUBA1B-RELA
9 µM: WPMY1-TP53BP1-CLTA
≤ 0.3 µM: HepG2-GM130-SQSTM1 | WPMY1-CANX-COX4

O=C(OC12CC3CC(CC(C3)C1)C2)c1ccc(NCc2cc(O)ccc2O)cc1 [Adaphostin]
3 µM: HepG2-CANX-COX4 | HepG2-GM130-SQSTM1 | HepG2-TP53BP1-CLTA | HepG2-TUBA1B-RELA | WPMY1-TP53BP1-CLTA
1 µM: HepG2-ACTB-RAB5A | WPMY1-ACTB-RAB5A | WPMY1-CANX-COX4 | WPMY1-GM130-SQSTM1 | WPMY1-TUBA1B-RELA

Cc1c(C(=O)N2CCOc3ccc(-c4ccc(N)nc4)cc3C2)ccc(S(C)(=O)=O)c1F
9 µM: HepG2-TP53BP1-CLTA | WPMY1-TUBA1B-RELA
3 µM: HepG2-ACTB-RAB5A | HepG2-CANX-COX4 | HepG2-GM130-SQSTM1 | HepG2-TUBA1B-RELA | WPMY1-ACTB-RAB5A | WPMY1-CANX-COX4 | WPMY1-GM130-SQSTM1 | WPMY1-TP53BP1-CLTA

COC(=O)Nc1nc2ccc(C(=O)c3cccs3)cc2[nH]1 [Nocodazole]
≤ 0.3 µM: HepG2-ACTB-RAB5A | HepG2-CANX-COX4 | HepG2-GM130-SQSTM1 | HepG2-TP53BP1-CLTA | HepG2-TUBA1B-RELA | WPMY1-ACTB-RAB5A | WPMY1-CANX-COX4 | WPMY1-GM130-SQSTM1 | WPMY1-TP53BP1-CLTA | WPMY1-TUBA1B-RELA

Oc1cccc(Nc2ccnc3cc(-c4cccc(CN5CCOCC5)c4)sc23)c1 [LCB 03-0110 dihydrochloride]
1 µM: HepG2-ACTB-RAB5A | HepG2-CANX-COX4 | HepG2-TUBA1B-RELA
3 µM: HepG2-GM130-SQSTM1 | HepG2-TP53BP1-CLTA | WPMY1-ACTB-RAB5A | WPMY1-CANX-COX4 | WPMY1-GM130-SQSTM1 | WPMY1-TP53BP1-CLTA | WPMY1-TUBA1B-RELA

COc1ccc(N(C)c2nc(C)nc3ccccc23)cc1 [MPC 6827 hydrochloride]
≤ 0.3 µM: HepG2-ACTB-RAB5A | HepG2-CANX-COX4 | HepG2-GM130-SQSTM1 | HepG2-TP53BP1-CLTA | HepG2-TUBA1B-RELA | WPMY1-ACTB-RAB5A | WPMY1-CANX-COX4 | WPMY1-GM130-SQSTM1 | WPMY1-TP53BP1-CLTA | WPMY1-TUBA1B-RELA

CCN(CCO)CCCOc1ccc2c(Nc3cc(CC(=O)Nc4cccc(F)c4)n[nH]3)ncnc2c1 [barasertib-HQPA]
≤ 0.3 µM: HepG2-ACTB-RAB5A | HepG2-CANX-COX4 | HepG2-GM130-SQSTM1 | HepG2-TP53BP1-CLTA | HepG2-TUBA1B-RELA | WPMY1-ACTB-RAB5A | WPMY1-CANX-COX4 | WPMY1-GM130-SQSTM1 | WPMY1-TP53BP1-CLTA | WPMY1-TUBA1B-RELA

COc1c(C)cnc(Cn2cc(C#CCC(C)(C)O)c3c(Cl)nc(N)nc32)c1C
≤ 0.3 µM: HepG2-ACTB-RAB5A | HepG2-CANX-COX4 | HepG2-GM130-SQSTM1 | HepG2-TP53BP1-CLTA | HepG2-TUBA1B-RELA | WPMY1-ACTB-RAB5A | WPMY1-CANX-COX4 | WPMY1-GM130-SQSTM1 | WPMY1-TP53BP1-CLTA | WPMY1-TUBA1B-RELA

O=C(c1cccc(Cl)c1F)N1CCN(Cc2cccc(Nc3nccs3)n2)CC1
9 µM: WPMY1-CANX-COX4
1 µM: WPMY1-ACTB-RAB5A | WPMY1-TUBA1B-RELA
3 µM: WPMY1-GM130-SQSTM1
≤ 0.3 µM: HepG2-ACTB-RAB5A | HepG2-CANX-COX4 | HepG2-GM130-SQSTM1 | HepG2-TP53BP1-CLTA | HepG2-TUBA1B-RELA | WPMY1-TP53BP1-CLTA

CCC1(O)CC2CN(CCc3c([nH]c4ccccc34)C(C(=O)OC)(c3cc4c(cc3OC)N(C)C3C(O)(C(=O)OC)C(OC(C)=O)C5(CC)C=CCN6CCC43C65)C2)C1 (stereo not given) [Vinblastine sulfate]
≤ 0.3 µM: HepG2-ACTB-RAB5A | HepG2-CANX-COX4 | HepG2-GM130-SQSTM1 | HepG2-TUBA1B-RELA | WPMY1-ACTB-RAB5A | WPMY1-CANX-COX4 | WPMY1-GM130-SQSTM1 | WPMY1-TP53BP1-CLTA | WPMY1-TUBA1B-RELA
1 µM: HepG2-TP53BP1-CLTA

O=C(Cc1ccc(-c2ccc(OCCN3CCOCC3)cc2)cn1)NCc1ccccc1
≤ 0.3 µM: HepG2-ACTB-RAB5A | HepG2-CANX-COX4 | HepG2-GM130-SQSTM1 | HepG2-TP53BP1-CLTA | HepG2-TUBA1B-RELA | WPMY1-ACTB-RAB5A | WPMY1-CANX-COX4 | WPMY1-GM130-SQSTM1 | WPMY1-TP53BP1-CLTA | WPMY1-TUBA1B-RELA
